According to PubChem BioAssay (NCI):
The panel holds about 83,000 compounds, 20% with a hit somewhere; the sample as a whole holds those more often.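 Single-concentration screen, 48 h exposure, 96-well plates. Endpoint: percent growth. Below 10 = active.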 Values without a mark were called inactive. Calls of active or inactive are those of the source.

Assays:
Test in all cases: NCI-60 one-dose screen, 48 h (100 = growth as untreated, 0 = no growth, -100 = all killed)
Settings in all cases: 10 µM unless noted
DU-145 prostate = test system: DU-145 prostate
K-562 leukemia = test system: K-562 leukemia
MALME-3M melanoma = test system: MALME-3M melanoma
MDA-MB-231 breast = test system: MDA-MB-231 breast
RXF 393 renal = test system: RXF 393 renal
SF-268 CNS = test system: SF-268 CNS
SF-295 CNS = test system: SF-295 CNS
SF-539 CNS = test system: SF-539 CNS
UACC-257 melanoma = test system: UACC-257 melanoma
M14 melanoma = test system: M14 melanoma
HCT-15 colon = test system: HCT-15 colon
HT29 colon = test system: HT29 colon
SNB-75 CNS = test system: SNB-75 CNS
SNB-19 CNS = test system: SNB-19 CNS
U251 CNS = test system: U251 CNS
PC-3 prostate = test system: PC-3 prostate
SK-MEL-5 melanoma = test system: SK-MEL-5 melanoma
UACC-62 melanoma = test system: UACC-62 melanoma
SK-MEL-28 melanoma = test system: SK-MEL-28 melanoma

Row | SMILES | growth (DU-145 prostate) | growth (K-562 leukemia) | growth (MALME-3M melanoma) | growth (MDA-MB-231 breast) | growth (RXF 393 renal) | growth (SF-268 CNS) | growth (SF-295 CNS) | growth (SF-539 CNS) | growth (UACC-257 melanoma) | growth (M14 melanoma) | growth (HCT-15 colon) | growth (HT29 colon) | growth (SNB-75 CNS) | growth (SNB-19 CNS) | growth (U251 CNS) | growth (PC-3 prostate) | growth (SK-MEL-5 melanoma) | growth (UACC-62 melanoma) | growth (SK-MEL-28 melanoma)
1 | CC(=O)Nc1ccc(-n2cnc3ccc(-c4ccc(O)cc4)cc32)cc1 | 44.7% | 56.6% | 50.3% | 70.4% | 10.9% | 36.3% | 56% | 34.2% | 67.3% | 48.7% | 52% | 102% | 56.5% | 55.5% | 37% | 47.6% | 54.6% | 46.1% | 44.3%
2 | O=C(Cn1c2c(sc1=O)[C@H]1[C@@H](O)[C@@H](O)[C@H](O)[C@@H]1CS2)N1CCOCC1 | 112% | 106% | 98.8% | 106% | 117% | 97.7% | 105% | 96.8% | 110% | 112% | 107% | 106% | 82.3% | 103% | 99.2% | – | 102% | 101% | 107%
3 | COc1ccc2oc3c4[nH]c5ccccc5c4c4c(c3c2c1)C(=O)N(C(=O)OC(C)(C)C)C4=O | 6.06% (active) | 3.78% (active) | -24.9% (active) | 8.48% (active) | -0.96% (active) | 4.9% (active) | -26.7% (active) | -24.8% (active) | -52.9% (active) | -44.6% (active) | -23.2% (active) | -32% (active) | -3.78% (active) | 11.8% | 4.43% (active) | -12.9% (active) | -99.3% (active) | – | -45.5% (active)
4 | Cn1cc(-c2nc(N)nnc2-c2c[nH]c3ccc(F)cc23)c2cccnc21 | 49.9% | 30.2% | 64.5% | 22% | 60.5% | 34% | 15.8% | 40.8% | 61.9% | 26.3% | 51.8% | 44.5% | 7.07% (active) | 39% | 35.7% | 51.2% | 35.3% | – | 75.1%
